# Experiments:
# Type in all cases: functional
# [1] = target: Solute carrier family 2, facilitated glucose transporter member 1 (Homo sapiens) (UniProt P11166); test: ST_JUDE_LEISH: Cytotoxicity at 2uM final concentration against transgenic Leishmania Mexicana promastigotes LmGLUT1 that are glucose transport deficient and complemented with the human glucose transporter GLUT1. Activity is measured by DNA content using SYBR green in vitro
# [2] = target: Hexose transporter 1 (Plasmodium falciparum) (UniProt O97467); test: ST_JUDE_LEISH: Cytotoxicity at 2uM final concentration against transgenic Leishmania Mexicana promastigotes LmPfHT that are glucose transport deficient and complemented with the Plasmodium falciparum hexose transporter. Activity is measured by DNA content using SYBR green in vitro
# [3] = target: Glucose transporter (Leishmania mexicana) (UniProt O61059); test: ST_JUDE_LEISH: Cytotoxicity at 2uM final concentration against transgenic Leishmania Mexicana promastigotes LmGT2 that are glucose transport deficient and complemented with the L. Mexicana glucose transporter 2. Activity is measured by DNA content using SYBR green in vitro
# Chain of Solute carrier family 2, facilitated glucose transporter member 1 (Homo sapiens) (P11166 whole entry): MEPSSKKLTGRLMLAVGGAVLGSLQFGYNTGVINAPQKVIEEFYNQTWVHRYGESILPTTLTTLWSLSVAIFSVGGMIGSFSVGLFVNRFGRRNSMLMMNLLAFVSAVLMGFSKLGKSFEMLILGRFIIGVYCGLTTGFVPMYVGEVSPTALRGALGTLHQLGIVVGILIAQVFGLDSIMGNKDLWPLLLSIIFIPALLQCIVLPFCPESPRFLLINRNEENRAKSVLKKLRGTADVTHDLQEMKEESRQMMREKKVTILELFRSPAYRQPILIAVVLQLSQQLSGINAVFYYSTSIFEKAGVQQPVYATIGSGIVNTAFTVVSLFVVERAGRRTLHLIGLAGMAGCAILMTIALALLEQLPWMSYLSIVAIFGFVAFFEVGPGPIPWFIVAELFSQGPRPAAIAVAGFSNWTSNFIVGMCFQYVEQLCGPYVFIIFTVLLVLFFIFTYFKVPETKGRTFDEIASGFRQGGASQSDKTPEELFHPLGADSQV
SMILES,inhibition [1] [%],inhibition [2] [%],inhibition [3] [%]
CCNc1cc(C)nc(Nc2ccc(NC(=O)c3ccccc3)cc2)n1,6.94,4.8,3.79
Cc1cc(O)c(CN(C)Cc2ccc3c(c2)OCCO3)cc1C(C)C,4.86,5.38,2.54
Clc1ccc(-c2cnc3ccc(NCCc4cccnc4)nn23)cc1,1.24,-1.47,0.12
COc1ccc(-c2ccc(NC(=O)c3ccc(F)cc3)cc2)cc1CNC(C)C,0.84,1.24,4.68
c1ccc(CN2CCN(CCNc3c4ccccc4nc4ccccc34)CC2)cc1,13.5,10.9,12.9
CCOc1cc(Cl)c(C(C)NC(=O)c2ccccc2)cc1OCC (stereo unspecified),1.69,3.65,3.01
Cc1ccccc1CNc1noc(-c2sccc2Br)n1,-2.66,-1.49,-1.5
Fc1ccc(CNc2ncc(-c3ccsc3)c(-c3nccs3)n2)cc1,0.01,4.04,0.95
CN1CCN(CC(=O)Nc2ccc(-c3ccc(-c4nc5cc(C(F)(F)F)ccc5[nH]4)s3)cc2)CC1,-0.05,1.22,1.13
Nc1c2c(nc3cc(NC(=O)c4ccc([N+](=O)[O-])cc4)ccc13)CCCC2,5.2,9.51,4.23
OC(CN1CCN(C2CCCCC2)CC1)Cn1c2ccccc2c2cc(Br)ccc21 (stereo unspecified),1.23,0.82,0.47
CC(NCCC1CCC(NC(=O)N[C@H](C)C(O)(c2ccccc2)c2ccccc2)CC1)c1cccc2ccccc12 (stereo partly specified),16.8,16.2,13.4
COc1ccc(CCNc2nc(N)c3cc(OC)c(OC)cc3n2)cc1,2.3,3.91,1.41
CCCCNC(=O)[C@H](CC1CCCCC1)NC(=O)c1ccc(O)c(-c2ccc(OC)cc2)c1,2.45,2.88,4.23
CN1CCN(c2cccc(-c3nnc(-c4ccc(OCC(=O)NCc5cccc(C(F)(F)F)c5)c([N+](=O)[O-])c4)o3)c2)CC1,8.88,8.11,6.46
Cn1nc(-c2cccc(CNCCc3cccs3)c2)c2cnc(NC3CCCC3)nc21,5.58,5.16,5.1

SMILES,inhibition [1] [%],inhibition [2] [%],inhibition [3] [%]
CCc1ccc(C2CCN(CCCCNC(=O)c3ccc(-c4ccc(C(F)(F)F)cc4)cc3)CC2)c(OCCO)c1,7.26,7.58,6.13
Cn1nc(-c2cccc(CN[C@@H]3CCc4ccc(O)cc43)c2)c2cnc(NC3CCCC3)nc21,4.2,3.87,4.68
Cc1cccc2nc(-c3cccc(-c4ccc(CNCc5cccc(N)c5)cc4)c3)[nH]c12,-2.78,-1.49,-2.56
O=C(Nc1cccc(F)c1)N1CCC(CN2CCOC(c3ccccc3)(c3ccccc3)C2)CC1,3.49,4.01,5
CCN(CC)S(=O)(=O)n1ncc2c3c(N)nc(N)nc3ccc21,-2.64,0.17,-2.31
Cc1nc2nc(N)nc(N)c2c(C)c1Cc1ccc(C(N)=O)cc1,1.68,1.64,0.21
O=C(/C=C/c1cccc(C(F)(F)F)c1)NCCCCCN1CCN(C(=O)Nc2ccc(Cl)c(Cl)c2)CC1,2.21,2.33,1.97
CCN(CC)CCN(Cc1ccc(-c2ccc(C(F)(F)F)cc2)cc1)C(=O)Cn1c(CCC2CCCCC2)nc(=O)c2ccccc21,0.48,1.35,0.43
CCCCc1cc(NCc2ccncc2)nc(Nc2ccc(C)cc2)n1,15.4,5.93,2.33
NC(=O)c1ccc(C(=O)Nc2cccc(-c3cccc(-c4nc5cc(C(F)(F)F)ccc5[nH]4)c3)c2)cc1,3.29,5.6,2.11
COc1ccc2nccc([C@@H](O)CN3CCC(NC(=O)C(c4cc5ccccc5o4)N4CCN(c5ccccc5OC)CC4)CC3)c2c1 (stereo partly specified),1.2,0.92,-0.23
CCCN(CCC)CCCNc1ccc(C(=O)Nc2ccc(OCC)cc2)cc1[N+](=O)[O-],32.8,19.4,5.32
O=C(NCC1CCC(C(=O)NCCc2ccc(Cl)c(Cl)c2)CC1)c1ccc(O)c(-c2ccc(Cl)c(Cl)c2)c1 (stereo unspecified),-0.17,0.8,1.89
Ic1cc(CNC2CCCCC2)ccc1OCc1cccc(COc2ccc(CNC3CCCCC3)cc2I)c1,4.09,3.76,2.65
COc1cc(C(=O)N2COCC(CCCN3CCC(N4CCCC4)CC3)(c3ccc(Cl)c(Cl)c3)C2)cc(OC)c1OC (stereo unspecified),3.3,3.39,3.67
O=C(NCCCN1CCCCC1)c1ccc(Nc2nccc(Nc3ccc(Oc4ccccc4)cc3)n2)cc1,10.4,8.47,7.37

# — ChEMBL document CHEMBL3433997, “St. Jude Leishmania screening dataset” (2016)
